From PubChem BioAssay AID493191 (Broad Institute, 2011)
The whole screen tested about 1,300 compounds, of which about 330 (25%) were called active. A selection follows. Potency and affinity values are given separately. A number with no mark means an inactive call. How the calls were made is not given here.

Experiment: growth inhibition of MALME3 cells – cell-based, CellTiter-Glo, cherry-picked, orthogonal assay for MITF inhibitor project, dose response (AID 493191)
Conditions: MALME3 melanoma viability, CellTiter-Glo luminescence, 24 h; series mostly up to 35 µM; activity change, negative = inhibition: at the top concentration

SMILES	activity change, negative = inhibition
CN(C)c1ccc(-n2cccc2/C=C/[N+](=O)[O-])cc1	-41.8%
Cc1cc(Cl)ccc1NC(=O)c1ccc2c(c1)OCO2	13.7%
Cc1ccc(OCC(=O)Nc2cccc(C)n2)c(C)c1	5.8%
O=[N+]([O-])c1cc(S(=O)(=O)N2CCCCCC2)ccc1F	-22.2%
COc1cccc(/C=C/C(=O)c2ccc3c(c2)OCCO3)c1OC	-7.96%
CCN1CCN(c2ccc(S(=O)(=O)N3CCOCC3)cc2NC(=O)/C=C/c2ccc([N+](=O)[O-])cc2)CC1	-29%
COc1ccc(/C=C/C(=O)NC(=S)N2CCN(c3ccccc3OC)CC2)cc1	-2.42%
CN(C)CCNc1ccc2nnn3c4ccc(O)cc4c(=O)c1c23	-23.3%
N=C1C(c2nc3ccccc3[nH]2)=C(O)CN1C1CCCCC1	-0.094%
COc1ccc(/C=C2\Sc3ccc(C(=O)NCCN4CCCCCC4)cc3N(C)C2=O)cc1	-30.5%
COc1ccc(C(=O)NCCSc2ccccc2C)cc1	-4.39%
O=C(NCCSc1ccccc1)c1ccccc1F	-4.77%
CN(C)CCCNc1nc2sc3c(c2c(=O)n1CCc1ccccc1)CCCCC3	-41.2%
CC(C)(C)c1ccc(-c2cn(-c3ccc(Br)cc3)c3[n+]2CCCS3)cc1	-35.8%
OCc1ccc(N=Nc2ccccc2)cc1	4.1%
CN(C)C1CCN(Cc2cc(COCc3ccccc3)c3cccnc3c2O)C1 (configuration not stated)	-30.3%
Oc1c(CN2CCCC2)cc(COCc2ccccc2)c2cccnc12	-30.5%
COc1cccc(CNc2nc3ccccc3n2C)c1O	-9.88%
COC(=O)c1c(NC(=O)c2nc3ccccc3s2)sc2c1CC(C)(C)NC2(C)C	-5.34%
O=C1c2ccccc2CN1c1ccccc1	-4.28%
CC(=O)Nc1ccc2c(c1)ncn2-c1ccccc1	1.87%
O=C(NCc1csc(-c2cccs2)n1)C1CCC1	5.23%
C/C(=N\NC(=O)C(C)Oc1ccc([N+](=O)[O-])cc1)c1ccccn1 (configuration not stated)	-25.6%
CC(=O)N(C1CC(C)C(C#N)(C#N)C1(C#N)C#N)N(C)C (configuration not stated)	45.4%

SMILES	activity change, negative = inhibition
COc1ccccc1N1C(=O)N(C(C)=O)C2C1Nc1ccccc1N2C (configuration not stated)	-21%
N#Cc1cnc2sc3ccccc3n2c1=N	-6.66%
Cc1c(/C=C/C(=O)c2ccc(Cl)s2)cnn1C	1.68%
Cc1c(C=O)c2cc(OCc3ccccc3)ccc2n1C	10.2%
N#C/C(=C\C=C\c1ccccc1[N+](=O)[O-])C(=O)NC1CCCCC1	-15.7%
N#C/C(=C\C=C\c1ccccc1[N+](=O)[O-])C(=O)NCc1ccccc1	-15.7%
Nc1ncnc(Sc2ncccn2)c1[N+](=O)[O-]	14.4%
CC(C)C(=O)Nc1ccc2nn(-c3ccc(F)cc3)nc2c1	1.91%
CS(=O)(=O)N1CCN(c2nc3ccc(Cl)cc3s2)CC1	14.2%
CC(O)CNC(=O)C1CCN(Cc2ccc(OCc3ccccc3)cc2)CC1 (configuration not stated)	-0.748%
CCCN1CCC(NCc2cn(C)nc2-c2ccc(Oc3ccccc3)cc2)CC1	-33.6%
Cc1ccccc1NC(=O)Cc1nc(COC(=O)c2ccc(S(C)(=O)=O)c([N+](=O)[O-])c2)cs1	-35.7%
COC(=O)c1ccc(COc2ccc(C)cc2[N+](=O)[O-])o1	0.832%
Cc1ccc(-c2n[nH]c(=O)c3ccccc23)cc1S(=O)(=O)NCC1CCCO1 (configuration not stated)	-3.9%
C=CCNC(=O)Cn1nnc(-c2ccc(-c3ccc(OC)cc3)cc2)n1	-6.58%
O=C(N/N=C/C=C/c1ccccc1)c1ccccn1	6.57%
Cc1ccc(-c2cn3nc(C)c(C)nc3n2)cc1	-19.4%
Cc1ccc2oc(Nc3nc(C)c(C)c(C)n3)nc2c1	-2.9%
C=C1C(=O)C2=CC1CCC(=O)C1(C)CCC(OC(C)=O)C(C)(C)C1CC2O (configuration not stated)	-43.8%
N/C(=N\OC(=O)c1ccccc1Cl)c1cccc([N+](=O)[O-])c1	3.35%
O=C(NC(=S)Nc1ccccn1)c1cccc([N+](=O)[O-])c1	-0.338%
CCOc1ccc2nc(C)cc(Nc3cccc([N+](=O)[O-])c3)c2c1	-64.2%
COC(=O)c1ccc(Nc2cc(C)nc3ccc(C)cc23)cc1	-5.79%
Clc1ccc(-c2c[n+](Cc3cccc(Cl)c3)c3n2CCC3)cc1	-3.77%

SMILES	activity change, negative = inhibition
O=c1c2ccccc2cnn1CCOc1ccccc1	-21.9%
O=[N+]([O-])c1cc(C(F)(F)F)ccc1NCCc1ccccn1	3.81%
CS(=O)(=O)c1ccc2nc(NC(=O)c3ccccc3)sc2c1	-14%
CS(=O)(=O)c1ccc(C(=O)OCC(=O)NCc2cccs2)cc1[N+](=O)[O-]	-38.8%
O=C(O)c1cccc(NC(=O)c2cccc(NC(=O)C3CCCO3)c2)c1 (configuration not stated)	2.35%
O=C(N/N=C/c1ccc([N+](=O)[O-])s1)c1ccccc1	-49.8%
Cc1ccc(C(=O)N/N=C\c2ccc([N+](=O)[O-])s2)cn1	-42.5%
C=C1CCC[C@]2(C)C[C@H]3OC(=O)C(CN4CCCCC4CO)[C@H]3CC12 (some centres not stated)	18%
COc1cc(SC)ccc1C(=O)Nc1ncc(C)s1	-18.2%
O=C(NCc1ccccc1)C(=O)Nc1cccc(C(=O)O)c1	3.68%
CC(C)(C)c1cc(NCCCn2ccnc2)n2ncc(-c3ccccc3)c2n1	-26.9%
Nc1ccc(-c2nc3c(Cl)cc(N)cc3[nH]2)cc1	7.31%
Cc1c(C#N)c(O)n(CCO)c(=O)c1N=Nc1ccc2c(c1)COC2=O	-14.4%
CCN(CC)c1ccc(/C=N/NC(=O)c2cccc(S(=O)(=O)N3CCOCC3)c2)c(O)c1	-15.7%
CCSc1nnc(NC(=O)C2CCCCC2)s1	6.64%
O=C(CCl)N(c1ccccc1)c1c[nH]c2ccccc12	-41.4%
O=C(CCl)N(Cc1cc(=O)[nH]c2ccccc12)c1ccccc1	-29.2%
Clc1cccc(-c2nc(-c3ccccn3)no2)c1	-33.8%
Fc1ccccc1-c1nc(-c2ccncc2)no1	-6.62%
Clc1ccccc1CSc1nnc(-c2ccncc2)o1	-8.1%
CCOc1ccc(N(CC(=O)Nc2ccc(OC)cc2)S(C)(=O)=O)cc1	-6.34%
CCC(=O)Nc1cc2nn(-c3ccc(C)cc3)nc2cc1C	5.18%
CC(=O)SC(C[N+](=O)[O-])c1cn(C(C)=O)c2ccccc12 (configuration not stated)	-33.7%
CC1Cc2ccccc2N1C(=O)c1ccc(Br)o1 (configuration not stated)	-23.8%

SMILES	activity change, negative = inhibition
CCOC(=O)/C=c1/s/c(=C/c2ccc3cc(OC)ccc3c2)c(=O)n1CC(=O)NCC1CCCO1 (configuration not stated)	-15.4%
O=C(Nc1ccc(-c2cn3c(n2)SCC3)cc1)c1ccco1	-3.35%
O=C(NC1=NCCS1)C1COc2ccccc2O1 (configuration not stated)	-18.9%
C/C(=N\NC(=O)C1COc2ccccc2O1)c1ccccn1 (configuration not stated)	-16.7%
C/C(=N\NC(=O)COc1ccccc1-c1ccccc1)c1ccccn1	-23%
O=[N+]([O-])c1ccc(N/N=C/C=C/c2ccco2)cc1	-6.15%
C=CCOc1ccc(/C=C2\SC(=S)N(CCC(=O)O)C2=O)cc1	8.72%
Cc1c(C#N)c(NC(=O)CCl)n(Cc2cccs2)c1C	-41.2%
O=C(NCc1cccs1)c1nc2c(nnn2Cc2ccccc2Cl)c(=O)[nH]1	0.593%
CC(=O)Oc1c(C(=O)c2nnc(C)o2)c(=O)n(Cc2ccccc2)c2ccccc12	-19.6%
Cc1ccc(OCC(=O)N/N=C/c2ccc([N+](=O)[O-])o2)cc1	-39.6%
COc1ccc(/C=N/NC(=O)Cc2cccs2)cc1	-1.89%
Cc1occc1C(=O)N/N=C/c1ccc(OCc2ccccc2)cc1	-1.16%
Cc1ccc(SCCC(=O)N2CCC(C)CC2)cc1	7.77%
Cc1cc(/C=C(\C#N)C(=O)O)c(C)n1CC(C)C	11.7%
Cc1ccc(SCCSc2ncccn2)cc1	-13.9%
Nc1c(-c2ccccc2)cnc2c(-c3ccccc3)cnn12	-2.55%
COc1ccccc1OCCN1CSC(=S)N(C)C1	-42.5%
O=C(Nc1ccc(F)cc1F)c1cc2ccccc2oc1=O	6.79%
COc1ccc(C(=O)CN2Cc3ccccc3C2=N)cc1	-7.91%
O=C(Nc1ccccc1)O/N=C/c1ccc(F)cc1	-5.62%
CC1(C)Cc2c(sc(NC(=O)c3ccc4ncsc4c3)c2C(N)=O)C(C)(C)N1	-0.009%
CCCN(CCC)C1=CC(=[N+]2CCCC2)CC(C)(C)C1	-17.8%
O=C(N/N=C/c1ccc(F)cc1)c1c(O)c2ccccc2[nH]c1=O	-2.15%

SMILES	activity change, negative = inhibition
Cc1ccc(NC(=O)c2cc3ccccc3oc2=O)cc1S(=O)(=O)N(C)C	-37.5%
CC(C)C(=O)Nc1cccc(NC(=O)c2cc3ccccc3o2)c1	-6.15%
Cc1ccc(-c2nc(C#N)c(NCc3ccco3)o2)cc1	-2.18%
Cc1ccc2c(COC(=O)c3n[nH]c4ccccc34)cc(=O)oc2c1	-17.5%
N#C/C(C(=O)c1ccccc1)=C1/CCCCCN1	-9.1%
COc1ccc2c(c1OC)C(=O)N(c1ccc(C)cc1)C2	-3.44%
CCOc1cc(/C=C(/C#N)c2ccc(Cl)cc2)cc(Cl)c1OCC(=O)O	13.5%
O=C(Nc1ccc2nc3n(c(=O)c2c1)CCCCC3)c1cc([N+](=O)[O-])ccc1F	-16%
CC(C)(C)C(=O)Nc1cc2nn(-c3ccccc3)nc2cc1Cl	-14.6%
Oc1ccc(-c2nnc(SCC3CCCCC3)o2)cc1	-10.5%
CC(=O)c1cccc(Nc2nc(-c3cccnc3)cs2)c1	-5.43%
CCOc1cc(/C=C\[N+](=O)[O-])ccc1OCC(=O)N1CCOCC1	-26.9%
C/C(=N/Nc1nc(C)c(C)s1)c1cccc([N+](=O)[O-])c1	-0.825%
CCOc1ccccc1NC(=O)C1C2CCC(O2)C1C(=O)O (configuration not stated)	22.9%
Cc1cc(/C(N)=N/OC(=O)Nc2ccc(Cl)cc2)no1	0.994%
COc1ccccc1/C=C/C=N/NC(=O)c1cccs1	9.36%
COc1ccc(NC(=O)c2cc3ccccc3oc2=O)c(OC)c1	-10.4%
COc1cccc(/C=N/NC(=O)c2cccs2)c1	4.46%
Cc1ccccc1OCC(=O)Nc1cccc(C(=O)O)c1	6.99%
COc1ccc(-c2noc(-c3cccs3)n2)cc1OC	3.3%
N#CCSc1nc2ccccc2c2nc3ccccc3n12	-38.1%
